Reference: PubChem BioAssay (NCI)
Values joined by “and” are separate entries in the source; they are usually repeats but may differ in a detail not shown here. Identical values can stand only once. This is part of a sample that, as a whole, favours compounds with a hit. Of some 83,000 tested, about 20% had one in any assay.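 Compound tested at a single concentration for 48 hours in 96-well plates; a percent growth value below 10 was scored as active.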 Active and inactive are the calls of the source.

Experiments:
Experiment in all cases: NCI-60 one-dose screen, 48 h (100 = growth as untreated, 0 = no growth, -100 = all killed)
Conditions in all cases: 10 µM unless noted
[1] = test system: SR leukemia
[2] = test system: RPMI-8226 leukemia
[3] = test system: OVCAR-8 ovarian
[4] = test system: OVCAR-5 ovarian
[5] = test system: OVCAR-4 ovarian
[6] = test system: SK-OV-3 ovarian
[7] = test system: IGROV1 ovarian
[8] = test system: OVCAR-3 ovarian
[9] = test system: HS 578T breast
[10] = test system: NCI/ADR-RES ovarian

Measured: growth

COc1cc(C2CC(c3ccc(S(=O)(=O)NCCNc4nc(N(C)C)nc(N5CCOCC5)n4)cc3)=Nc3c(N)nc(N)nc3N2)cc(OC)c1OC (stereo not given)
inactive: [1] 93.3% | [2] 84.9% | [3] 103% | [4] 93.4% | [5] 95.1% | [6] 115% | [7] 105% | [8] 105% | [9] 76.6% | [10] 92.8%

COc1ccc(-c2cc(C)nc3[nH]c(=O)sc23)cc1
inactive: [1] 75.5% | [2] 69.4% | [3] 63.5% | [4] 80.4% | [6] 55.9% | [7] 62.5% | [8] 67.1% | [9] 48.2% | [10] 62.4%
active: [5] 2.45%

O=C(N/N=C/c1ccsc1)c1[nH]c2ccc(Br)cc2c1-c1ccccc1
active: [1] 2.42% | [2] 1.5% | [3] -49.4% | [4] -57.4% | [5] -30.8% | [6] -36.9% | [7] -57% | [8] -72.9% | [9] -13.3% | [10] -42%

Cc1nn(-c2ccccc2)c2nc(C)n(C(=O)N/N=C/c3cccc([N+](=O)[O-])c3)c(=O)c12
inactive: [1] 98.6% | [2] 94% | [3] 94.5% | [4] 84.7% | [5] 53.2% | [6] 106% | [7] 91.9% | [8] 99.8% | [9] 91.2% | [10] 93.3%

CC1(C)CC(=O)C2=C(C1)OC(N)=C(c1nc3ccccc3[nH]1)C2c1ccc(Cl)cc1 (stereo not given)
inactive: [1] 41.4% and 97.8% | [2] 45.8% and 109% | [3] 69.2% and 108% | [4] 101% and 118% | [5] 57.6% and 109% | [6] 111% and 108% | [7] 62.3% and 108% | [8] 47.8% and 78.4% | [10] 78% and 109%
6.8% (active) and 119% (inactive): [9]

O=C(NNC(=S)NCCc1ccccc1)c1ccc(OCc2nc3ccc(Cl)cc3[nH]2)cc1
inactive: [1] 54.2% | [2] 49.1% | [3] 86.2% | [4] 113% | [5] 49.7% | [6] 102% | [7] 80.3% | [8] 68.2% | [9] 81.2% | [10] 93.9%

Cc1cn(-c2cc(NC(=O)c3ccc(C)c(-n4cc(-c5cnc6cccnn56)nn4)c3)cc(C(F)(F)F)c2)cn1
inactive: [1] 23.2% | [2] 53.9% | [3] 92.4% | [4] 58.3% | [5] 100% | [6] 124% | [7] 88.7% | [8] 124% | [9] 108% | [10] 94.5%

N#CC1=C(c2ccco2)Nc2c(c(-c3ccccc3)nn2-c2ccccc2)C12C(=O)Nc1ccc(Br)cc12 (stereo not given)
inactive: [1] 31.9% | [2] 47.8% | [3] 25% | [4] 74.9% | [5] 41.6% | [6] 80% | [7] 67% | [8] 42.5% | [10] 29.9%
active: [9] 6.01%

Cc1ccc(C(=O)Nc2cc(-n3ccnc3C)cc(C(F)(F)F)c2)cc1C#Cc1cnc2cccnn12
inactive: [3] 18.5% | [5] 15.6% | [8] 37.8%
active: [1] -17.9% | [2] -14.8% | [4] 7.14% | [6] -0.287% | [7] 4.66% | [9] -25.9% | [10] 4.26%

CS(=O)(=O)Nc1cc(-c2ccc3ncnc(N4CCc5cc(F)c(Cl)cc54)c3c2)cnc1Cl
active: [1] -31.9% | [2] -9.06% | [6] -17.5% | [7] -33.7% | [8] -22.6% | [9] -31.8%
inactive: [3] 13.3% | [4] 11.1% | [5] 10.6% | [10] 12.1%

Cc1ccc(C(=O)Nc2ccc(-n3ccnc3)c(C(F)(F)F)c2)cc1C#Cc1cnc2cccnn12
active: [2] -4.27% | [9] -7.38%
inactive: [1] 13.8% | [3] 18.6% | [4] 39.8% | [5] 13.6% | [6] 48% | [7] 20% | [8] 45.4% | [10] 24.7%
